Screening results deposited in PubChem BioAssay by National Center for Advancing Translational Sciences (NCATS).
Only some compounds are listed: those with a hit (about 13% of all), similar ones and a draw of the others.
FMDV inh: blocks foot and mouth disease virus. FMDV antiviral cell-based qHTS. Potency, µM (series often up to 57.9 µM), most hits filed as inhibitors. hit rate 1.2% among 410,000; calls by dose curve; tested in HEK293T cells; note: read-out not given here; nearly all actives have a fitted effect of over 45% in size
Lassa entry inh: blocks Lassa virus binding to or entry into cells; Lassa virus pseudotype entry inhibition, cell reporter; Potency, µM (top dose mostly 37.9 µM), hits mostly inhibitors; hit rate 1.2% among 300,000; calls by dose curve; tested in HEK293 cells; note: nearly all actives have a fitted effect of over 50% in size
Cycloheximide cs: counter-screen for Shiga toxin inhibitors: cycloheximide protein synthesis inhibition. AID 2314. cell reporter, cycloheximide protein synthesis inhibition counterscreen. hit rate 12% among 300,000. max response, %; in the data active = max response mostly above about 13%, no sharp cut-off; inactive = mostly below about 14%; note: read at 38.3 µM for the half of the compounds with a filed dose
HCV inh: inhibitors of hepatitis C virus infection; Huh7.5.1 HCVcc-Cre infection, luciferase reporter, 44 h; AID 651820; hit rate 3.4% among 340,000; Potency, µM (series often up to 41.8 µM), hits mostly inhibitors; active = well fitted inhibition curve with a large enough effect; inconclusive = small, poorly fitted or top-dose-only effect, or another doubt; inactive = no such curve, though single readings can be large or run the other way
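Infectious HCV cell culture screen: compound-treated cells (1,000/well, pre-plated 4 h) are infected with HCVcc-Cre at roughly 0.5 moi and grown 44 h. Infection is quantified by luciferase signal after 15 min substrate incubation at room temperature.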
Shiga toxin inh: blocks Shiga toxin action in Vero cells. Vero cells, Shiga toxin protein synthesis inhibition reporter. inhibition, % at 38.7 µM. hit rate 9.2% among 290,000. AID 2315; in the data active = inhibition mostly above about 28%, no sharp cut-off; inactive = mostly below about 43%
MARV entry inh: Marburg virus entry inhibition. Marburg virus pseudotyped entry inhibition, cell reporter. Potency, µM (top dose mostly 37.8 µM), hits mostly inhibitors. hit rate 1.8% among 300,000. AID 540276; calls by dose curve; tested in HEK293 cells
Hits are given with their value; i = inactive; ? = inconclusive; nt = no result given.

SMILES | FMDV inh | Lassa entry inh | Cycloheximide cs | HCV inh | Shiga toxin inh | MARV entry inh
CCCCCCCCCCCCCCCC[n+]1ccc(/C=N/O)cc1 | ? | 6.5µM | i | ? | i | 4.5µM
Cc1cc(C)cc(C(=O)OCC(=O)Nc2cccc(S(=O)(=O)NC3=NCCCCC3)c2)c1 | i | ? | i | ? | i | ?
CCn1nc(C)cc1C(=O)N1CCC2(CC1)c1ccccc1[C@@H](NC(=O)c1cccnc1)[C@@H]2O | i | nt | nt | nt | nt | nt
COc1ccc(N2CCN(C(=O)CSc3ncnc4c3cnn4-c3ccccc3C)CC2)cc1 | ? | i | i | i | i | i
CCn1c(C)nc2cc(C(=O)NNC(=S)Nc3ccccc3)ccc21 | i | 4.5µM | 32 | i | 71 | ?
O=c1c2ccccc2nc(/C=C/c2ccc(Br)cc2)n1CCO | i | ? | nt | i | nt | ?
COc1ccc(C(=O)Nc2cccc(C(=O)N/N=C/c3ccc(OC)cc3OC)c2)cc1 | i | i | 39 | ? | i | i
O=C(NC1CCCC1)c1ccc(CSCc2ccccc2F)o1 | i | ? | 31 | i | i | i
Cc1cc(N/N=C/c2ccco2)c2ccccc2n1 | i | i | i | ? | i | i
COc1ccc2cc(Br)ccc2c1CC(=O)NC1CC(C)(C)NC(C)(C)C1 | i | ? | i | 11.2µM | i | 18.3µM
Cc1cc(NC(=O)CCSc2ccccc2)no1 | i | i | 24 | i | 36 | ?
Cc1ccc(S(=O)(=O)N2[C@@H](Cc3ccccc3)CO[C@H]2CC(=O)c2ccccc2)cc1 | i | nt | nt | nt | nt | nt
COc1cc(CNC2CCCC2)cc(Cl)c1OCc1ccc(F)cc1 | i | ? | i | 1.3µM | i | ?
O=C(CCn1c(=S)oc2ccccc21)NC1CCCCCC1 | i | nt | i | i | i | nt
Cc1cc(C)nc(N(C#N)CCOc2ccc(Cl)cc2)n1 | i | ? | 16 | ? | 39 | ?
CCc1ccc(C(=O)c2cn(CC(=O)Nc3cccc(C)c3C)c3nc(C)ccc3c2=O)cc1 | i | i | nt | nt | nt | nt
CC(C)c1nnc(NC(=O)c2cccs2)s1 | i | nt | 58 | ? | 70 | nt
COc1ccc(CCNC(=O)CN(CCc2ccccc2)S(C)(=O)=O)cc1OC | i | i | i | i | i | ?
O=C(Nc1ccccc1)c1cccc(C(=O)Nc2ccccc2)n1 | i | i | i | i | i | i
O=[N+]([O-])c1ccc(O)c(C(C#Cc2ccccc2)N2CCOCC2)c1 (configuration not stated) | i | ? | 25.9 | i | 66.2 | ?
CCN(CC)S(=O)(=O)c1cc(NC(=O)CCCOc2ccc(C(C)=O)cc2)ccc1C | 15.8µM | ? | i | 10µM | i | ?
COc1ccc(OCc2cc(C(=O)N3CCN(C4CCCC4)CC3)no2)c(Cl)c1 | i | i | 42.0 | ? | 76.7 | i
CCCOc1ccc(/C=N/NC(=O)c2ccc3c(c2)OCO3)c(OCCC)c1 | i | i | i | i | i | i
CC1CCCN(CC(O)COc2ccc(Cl)cc2)C1 (configuration not stated) | nt | i | i | i | i | i
Cc1cccc(C2=Nc3ccccc3N=C(c3cc(Cl)ccc3O)C2)c1 | i | i | nt | nt | nt | nt
SMILES | FMDV inh | Lassa entry inh | Cycloheximide cs | HCV inh | Shiga toxin inh | MARV entry inh
O=S(c1ccccc1O)S(=O)c1ccccc1O (configuration not stated) | i | i | nt | 10µM | nt | i
C(=N\N1CCN(Cc2ccccc2)CC1)/c1ccc(-c2ccccc2)cc1 | i | nt | i | i | i | nt
O=C(Cn1cnc2ccccc2c1=O)N1CCOCC1 | i | i | i | i | i | ?
COC(=O)c1sc(NC(=O)CSc2nnnn2C)nc1C | i | ? | 29.2 | i | 121.5 | ?
C=CCN(c1ccccc1OC)S(=O)(=O)c1ccc(Cl)c(C(=O)Nc2ccc(N3CCOCC3)cc2)c1 | i | ? | i | ? | i | ?
Cc1c(C(=O)Nc2ccc3c(c2)OCO3)sc2nc(-c3ccccc3)cn12 | i | ? | i | 4µM | i | i
COc1ccc(OC)c(CNc2sc3c(c2C(=O)Nc2cc(OC)ccc2OC)CCCC3)c1 | i | ? | nt | nt | nt | nt
Cc1nc2ccc(C(=O)Nc3ccc4nc[nH]c4c3)cc2[nH]1 | i | ? | i | i | i | ?
COc1cc(C(=O)Nc2ccc(-c3nnc(-c4ccco4)o3)cc2)cc(OC)c1OC | i | i | i | ? | i | ?
CCOC(=O)c1c(C)nc2ccccc2c1C | i | i | 25.0 | i | i | i
Fc1cccc(NC(=S)NNc2ccccc2)c1 | i | nt | 34 | i | 45 | nt
COc1cccc(OCc2nnc(-c3cccs3)o2)c1 | nt | nt | 33.2 | nt | 32.5 | nt
COc1cc2c(C(=O)N3CCN(c4cccc(C(F)(F)F)c4)CC3)cn(CC(C)C)c(=O)c2cc1OC | i | ? | nt | nt | nt | nt
CN(c1ccccc1)S(=O)(=O)c1ccc(NC(=O)c2cccs2)cc1 | ? | ? | i | ? | i | i
COc1ccc2[nH]c(=O)c(CNc3ccccc3OC)cc2c1 | ? | i | i | i | i | i
Cc1cccc(NC(=O)c2cnccn2)c1 | i | i | 17 | i | nt | i
O=C(Nc1ccc2c(c1)OCO2)C1Cc2ccccc2CN1S(=O)(=O)c1cccs1 (configuration not stated) | i | i | 18 | i | i | i
COc1cccc(C2C(C(N)=O)=C(C)Nc3ncnn32)c1 (configuration not stated) | i | i | nt | nt | nt | i
Nc1nc(SCC(=O)N2CCCCC2)[nH]c(=O)c1NC(=O)c1cccs1 | i | i | i | i | i | i
COc1cccc(CNc2ncnc3cc(Cl)ccc23)c1 | ? | i | i | 11µM | i | ?
Cc1ccc(C)c(NC(=O)C(=O)NCCc2csc3nc(-c4ccccc4C)nn23)c1 | 22µM | i | nt | nt | nt | nt
Cc1ccc(NC(=O)c2cnccn2)cc1 | i | nt | 34 | ? | 72 | ?
CCCc1ccc2oc(C(=O)N3CCN(c4cnccn4)CC3)c(C)c2c1 | i | i | 12 | i | i | ?
CN(c1cccc(NC(=O)CN(c2cccc(Cl)c2)S(=O)(=O)c2ccccc2)c1)S(C)(=O)=O | i | ? | i | 11µM | i | ?
O=C(CC(Nc1ccccc1)C(=O)O)c1ccccc1 (configuration not stated) | i | ? | 36.7 | i | 139.0 | i
SMILES | FMDV inh | Lassa entry inh | Cycloheximide cs | HCV inh | Shiga toxin inh | MARV entry inh
CCn1c2ccccc2c2cc(CN3CCN(Cc4ccc(OC)c(OC)c4)CC3)ccc21 | i | ? | nt | nt | nt | nt
Cc1cc(=O)c(C(=O)O)nn1-c1ccccc1F | i | i | i | i | i | i
COc1ccccc1N(C)S(=O)(=O)c1ccc(C(=O)N(C)Cc2ccc(OC(F)F)cc2)cc1 | 35µM | ? | nt | 4µM | nt | 11µM
CN1/C(=C\C(=O)CN2C(=O)NC3(CCCCCC3)C2=O)C(C)(C)c2ccccc21 | 20µM | ? | i | ? | i | ?
COc1ccc(N(CC(=O)Nc2ccc(OC)c(OC)c2)S(=O)(=O)c2ccccc2)cc1Cl | i | nt | i | 13µM | i | nt
CCN1CCc2c(OCC(=O)N3CCCc4ccccc43)cccc2C1=O | ? | i | i | ? | i | i
O=C(COc1cccc(Br)c1)Nc1ccc(Cl)c(S(=O)(=O)N2CCOCC2)c1 | ? | i | nt | ? | nt | ?
CCOC(=O)C1(CCOC)CCN(Cc2nc(C(C)C)cs2)CC1 | i | i | 29.5 | i | 68.3 | ?
CN=c1scc(-c2ccccc2F)n1/N=C(\C)c1cccnc1 | i | ? | 48.0 | 31.6µM | 148.5 | ?
O=C(CSc1cccc2cccnc12)OCC(=O)c1ccccc1 | i | ? | i | i | i | ?
Cc1ccc(OCc2nnc(N)s2)cc1C | i | ? | 21 | i | 59 | i
